These results are taken from PubChem BioAssay (NCI).

Values joined by “and” are separate entries in the source; they are usually repeats but may differ in a detail not shown here. Identical values can stand only once. This is part of a sample that, as a whole, favours compounds with a hit. Of some 79,000 tested, about 15% had one in any assay. Unmarked numbers belong to inactive results. Active and inactive are the calls of the source. No stated cut-off is given here; in the data, active means growth inhibition above about 70%; inactive means the rest.

Assay [1] is described as follows: NCI Yeast Anticancer Drug Screen. Data for the rad50 strain (AID 155).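 Further: 0% = growth of vehicle-only cultures of the same strain.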 Conditions: S. cerevisiae rad50 strain growth inhibition; at 50.0 µM; stronger effect = higher value. The essentials: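 Compounds were tested on a yeast strain with an engineered DNA damage repair alteration; the reported value is growth inhibition normalised to vehicle treatment.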
The nature of assay [2]: NCI Yeast Anticancer Drug Screen. Data for the mec2-1 strain (AID 157). The note with it: S. cerevisiae mec2-1 strain, at 50.0 µM, stronger effect = higher value. The essentials: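 Each compound was tested on mec2-1 yeast, a strain altered in DNA damage repair or cell cycle control. Growth inhibition is reported relative to vehicle.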
Assay [3] can be described thus: NCI Yeast Anticancer Drug Screen. Data for the sgs1 mgt1 strain (AID 161).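 Further: 0% = growth of cultures given vehicle only.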 Conditions: S. cerevisiae sgs1 mgt1 strain, at 50.0 µM, stronger effect = higher value. The essentials: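 Mutant yeast exposed to compound; growth scored against vehicle-only wells.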
Assay [4] in a line: NCI Yeast Anticancer Drug Screen. Data for the cln2 rad14 strain (AID 165).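 Further: 0% = growth equal to vehicle treated cultures.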 The note with it: S. cerevisiae cln2 rad14 strain, at 50.0 µM, stronger effect = higher value. The essentials: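 Test compounds were added to cln2 rad14 yeast cultures; inhibition of growth was then determined by comparison with vehicle treatment.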
A short description of assay [5]: NCI Yeast Anticancer Drug Screen. Data for the bub3 strain (AID 167). The note with it: S. cerevisiae bub3 mutant strain, at 50.0 µM, stronger effect = higher value. The essentials:
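Growth of a checkpoint-deficient yeast mutant is measured after compound exposure. Values represent inhibition relative to vehicle.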

A short description of assay [6]: NCI Yeast Anticancer Drug Screen. Data for the mlh1 rad18 strain (AID 175). The note with it: S. cerevisiae mlh1 rad18 strain growth inhibition; at 50.0 µM; stronger effect = higher value. The essentials: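 Inhibition values reflect reduced growth of mutant yeast versus vehicle-treated controls following compound exposure; the mutations affect DNA damage repair.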

Take `CC1(O)CCC(O)CC1CC(=O)O` (centres undefined): the growth inhibition in assay [1] was 11.8%; in assay [2], 8.5%; in assay [3] it was 9.45%; in assay [4], 22.1%; in assay [5], -0.15%; in assay [6], 11.4%.

`CCCCCCCCCCCCCCCCCCC[As](=O)(O)CCCCCCCCCCCCCCCCCCC`: the growth inhibition in assay [1] is 46.2%; in assay [2], 19.2%; in assay [3], 23.4%; in assay [4], -2.2%; in assay [5], 13.4%; in assay [6], 30.4%.

Regarding `CC(=O)OC1=CCC2(C)C(CCC3C4CCC(OC(C)=O)C4(C)CCC32)C1=O` (centres undefined), the growth inhibition is 87.5% (active) in assay [1]; 79.4% (active) in assay [2]; 87.5% (active) in assay [3]; 72.3% (active) in assay [4]; 73.5% (active) in assay [5]; 85.3% (active) in assay [6].

As to `CC1(C)CC(O)CC(C)(C)N1O`, the growth inhibition in assay [1] is 21.8%; in assay [2], 15.8%; in assay [3], 37%; in assay [4], 22.2%; in assay [5] it was 20.2%; in assay [6], 16.4%.

As to `NC(=S)N=C(N)N`, the growth inhibition in assay [1] is 11.8%; in assay [2] it was -3.55%; in assay [3], -6.25%; in assay [4], -10.4%; in assay [5], 8.4%; in assay [6] it was 9.85%.

On to `O=P(OCCCCl)(OCCCCl)C(Cl)(Cl)Cl`, for which the growth inhibition is -0.45% in assay [1]; -5.65% in assay [2]; -5.2% in assay [3]; 6.85% in assay [4]; 13.7% in assay [5]; 2.15% in assay [6].

On to `O/N=C1\CN2CCC1CC2`, for which the growth inhibition was 15.9% in assay [1]; 13.2% in assay [2]; 1.7% in assay [3]; 15.4% in assay [4]; 10.4% in assay [5]; 20.3% in assay [6].

Turning to `Cc1cccc(OCC2=NCCN2)c1C`, the growth inhibition in assay [1] is 2.95%; in assay [2] it was -4.4%; in assay [3] it was -8.45%; in assay [4], -57.1%; in assay [5], -4.55%; in assay [6], -25.6%.

As for `CCNP(=S)(OCC)OCC`, the growth inhibition in assay [1] was -9.2%; in assay [2] it was 3.15%; in assay [3], 5.05%; in assay [4], -3.9%; in assay [5] it was -2.7%; in assay [6], -4%.

With `COc1cc(C(CN)N(C)C)cc(OC)c1OC` (centres undefined), the growth inhibition in assay [1] is -42.6%; in assay [2], -48.7%; in assay [3] it was -14.9%; in assay [4], 14.4%; in assay [5], -0.9%; in assay [6] it was -8.65%.

On to `c1ccc(P(CCP(CCP(c2ccccc2)c2ccccc2)c2ccccc2)CCP(c2ccccc2)c2ccccc2)cc1` (centres undefined), for which the growth inhibition in assay [1] was -5.15% and 0.15% and 8.05%; in assay [2], -5.7% and 34.8% and 10.3%; in assay [3] it was -18.6% and 18.4% and -0.95%; in assay [4], -8.05% and -20.2% and 7.15%; in assay [5], 0.45% and 2.95% and 21.9%; in assay [6], -5.95% and 29.8% and 11.2%.

As to `CNC(=O)C(CC(C)[N+](C)(C)C)(c1ccccc1)c1ccccc1` (centres undefined), the growth inhibition in assay [1] is 14.2%; in assay [2], 8.4%; in assay [3], 14.5%; in assay [4] it was 17.9%; in assay [5] it was 4.85%; in assay [6], 11.4%.

As for `CCO[C@@H]1c2cc3c(cc2[C@@H](c2cc(OC)c(O)c(OC)c2)[C@H]2C(=O)OC[C@@H]21)OCO3`, the growth inhibition in assay [1] was 88.1% (active); in assay [2], 92.2% (active); in assay [3] it was 89% (active); in assay [4] it was 85.2% (active); in assay [5], 88.5% (active); in assay [6] it was 87.5% (active).

For the molecule `C1=C/CCC2NC2C/C=C/CCC/1` (centres undefined), the growth inhibition is -6.8% in assay [1]; -20.4% in assay [2]; -10.6% in assay [3]; -18.4% in assay [4]; -22.8% in assay [5]; -19.6% in assay [6].

Consider `O=C(O)C(=O)O.[Ru].c1cnc2c(c1)ccc1cccnc12.c1cnc2c(c1)ccc1cccnc12`, for which the growth inhibition in assay [1] is 25.1%; in assay [2] it was -10.9%; in assay [3], 2.95%; in assay [4], 5.45%; in assay [5] it was -2.2%; in assay [6], 5.25%.

Take `O=C(NC(CSC(c1ccccc1)(c1ccccc1)c1ccccc1)C(=O)O)OCc1ccccc1` (centres undefined): the growth inhibition was 63.7% in assay [1]; 99.5% (active) in assay [2]; 98.5% (active) in assay [3]; 51.9% in assay [4]; 47.6% in assay [5]; 58.8% in assay [6].

As to `CC1=CC(=O)C=CC1=O`, the growth inhibition in assay [1] is 39.1%; in assay [2], 52.3%; in assay [3], 28.9%; in assay [4], 12.4%; in assay [5] it was 11.3%; in assay [6], 55.4%.

For the molecule `CN(C)c1cc(C(C)(C)C)nc(C(C)(C)C)c1`, the growth inhibition in assay [1] is 7.65% and 3%; in assay [2], -1.1% and -1.8%; in assay [3], 8.6% and 5.1%; in assay [4], 1.25% and -5.95%; in assay [5] it was 0.3% and -4.75%; in assay [6] it was 9.05% and 10.4%.

Consider `C[N+]1(CCCl)CCc2cc([N+](=O)[O-])ccc2C1` (centres undefined), for which the growth inhibition was -25.1% in assay [1]; -84.7% in assay [2]; -24.9% in assay [3]; -16.1% in assay [4]; -12.6% in assay [5]; -9.8% in assay [6].
